# Reference: PubChem BioAssay AID1768 (National Center for Advancing Translational Sciences (NCATS), 2009)
# Among all 270,000 compounds or so, about 620 (0.23%) were called active. Another 12% or so got no clear call; they are omitted. Calls come from the whole dose curve; as a rule, active = well fitted inhibition curve with a large enough effect in the polarisation, with a control signal flat (not every such curve was filed as active); inconclusive = small, poorly fitted or top-dose-only effect, or effect the other way, or a change in a side signal; inactive = no such curve, though single readings can be large or run the other way; the % refers to the polarisation. The entries come from a sample that favours actives as a whole. A call without a number means that no potency is given here.
# Target: Menin (Homo sapiens) (UniProt O00255)
# Sequence (O00255 whole entry, looked up): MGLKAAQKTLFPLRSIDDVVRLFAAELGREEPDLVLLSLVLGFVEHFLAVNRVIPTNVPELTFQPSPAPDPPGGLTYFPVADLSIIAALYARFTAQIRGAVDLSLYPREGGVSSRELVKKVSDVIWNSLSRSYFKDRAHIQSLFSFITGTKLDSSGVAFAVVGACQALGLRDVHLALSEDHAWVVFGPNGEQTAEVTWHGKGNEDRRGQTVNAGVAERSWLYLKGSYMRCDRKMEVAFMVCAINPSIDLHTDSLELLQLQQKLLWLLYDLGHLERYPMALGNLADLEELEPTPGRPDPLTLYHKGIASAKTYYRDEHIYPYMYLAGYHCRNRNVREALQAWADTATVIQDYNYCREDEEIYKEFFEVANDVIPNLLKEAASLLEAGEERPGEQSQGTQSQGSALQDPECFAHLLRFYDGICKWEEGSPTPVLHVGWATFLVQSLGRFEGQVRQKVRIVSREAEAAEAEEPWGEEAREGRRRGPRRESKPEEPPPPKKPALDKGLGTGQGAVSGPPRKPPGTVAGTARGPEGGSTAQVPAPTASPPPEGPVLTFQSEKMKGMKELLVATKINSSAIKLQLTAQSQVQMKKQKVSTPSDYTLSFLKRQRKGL
# Assay: qHTS Assay for Inhibitors Targeting the Menin-MLL Interaction in MLL Related Leukemias: Competition With Texas Red Labeled MLL-derived Mutant Peptide
# Details: fluorescence polarization; series mostly up to 61.6 µM
# Source text: qHTS Assay for Inhibitors Targeting the Menin-MLL Interaction in MLL Related Leukemias NIH Chemical Genomics Center [NCGC] NIH Molecular Libraries Probe Centers Network [MLPCN] MLPCN Grant: MH084875-01A1 Assay Submitter (PI): Jolanta Grembecka, Tomasz Cierpicki, University of Virginia Translocations of the MLL (Mixed Lineage Leukemia) gene are frequently found in human leukemias affecting both children and adults. Fusion of MLL to one of more than 60 genes results in generation of oncogenic proteins upregulating Hox genes, which are vital to blood cell development. Patients harboring fusion of the MLL gene suffer from aggressive leukemias and respond poorly to available therapies. All of the oncogenic fusion proteins have a preserved N-terminal fragment of MLL that has been identified to interact with menin. It has been recently discovered that association with menin is critical to the leukemogenic activity of the MLL fusion oncoproteins. Selective targeting of the menin-MLL interaction could provide an attractive therapeutic approach to develop novel drugs for MLL-related leukemias. Small molecules blocking the menin-MLL interaction should reverse the oncogenic potential of MLL fusion proteins. We have developed and optimized a fluorescence polarization-based assay for the identification of Menin-MLL inhibitors. The assay was run employing two different MLL-derived peptides. The present assay uses a 12 amino acid peptide labeled with fluorescein at its N-terminus. This peptide consists of the menin high affinity binding motif from MLL and is potently bound by menin. Another peptide with a mutated sequence, labeled with Texas Red, was used in parallel as a less stringent screen for inhibitors.
# The Menin protein, the MLL-wild type (w.t.) derived peptide (N-terminal 12 amino acids), the MLL-derived peptide labeled with Texas Red and the MLL-w.t. peptide labeled with Fluorescein were kindly supplied by laboratory of Dr. Jolanta Grembecka, University of Virginia. All protein and peptide solutions were stored in single use aliquots at -80C. The Eu3+ Cyrptate-conjugated mouse monoclonal antibody anti-6 Histidine (Eu3+-AB) and the Streptavidin-XL665 conjugate (XL665) were purchased from Cisbio International (Bedford, MA). All antibody and XL665 conjugate solution stocks were stored in single use aliquots at -20C. The Buffer components for all assays were purchased from Sigma-Aldrich (St. Louis, MO) and Invitrogen (Carlsbad, CA). FP Assay Reagents: 1. FP reaction buffer: 50 mM Tris-HCl pH 7.5, 50 mM NaCl, 1mM DTT. Before use, 0.05% BSA is added. 2. Menin protein, MLL-w.t. labeled with fluorescein, MLL-mutant peptide labeled with texas red. Stored in singe use aliquots at -80C. 3. MLL-w.t. unlabeled peptide as positive control: 10 uM final in FP buffer. FP Assay Procedure: 1. Prepare Menin at 200 nM, MLL-w.t.-fluorescein at 25 nM, and MLL-mutant-texas red at 50 nM mixture in FP buffer. 2. Prepare Menin at 200 nM, MLL-w.t.-fluorescein at 25 nM, MLL-mutant-texas red at 50 nM, and 10 uM MLL-w.t. unlabeled mixture in FP buffer. 3. Prepare MLL-w.t.-fluorescein at 25 nM and MLL-mutant-texas red at 50 nM mixture in FP buffer. 3. Dispense 4 ul per well of reagent in step 1 in columns 2, 4 - 48 in a black 1536 well plate, dispense 4 ul per well of reagents from steps 2 and 3 in columns 1 and 3 respectively. Incubate plate at ambient for 15 minutes. 4. Transfer 23 nl per well of compound to plate and incubate at ambient for 1 hr. 5. Read fluorescence polarization for each label using the PerkinElmer Envision. Envision protocol for fluorescein: FITC FP Dual Enh Mirror, Excitation filter 480, Emission filter (1) P-pol 535, Emission filter (2) S-pol 535 Envision protocol for texas red: FP Dual Enh Mirror, Excitation filter 555, Emission filter (1) P-pol 632, Emission filter (2) S-pol 632
# Potency is the fitted concentration of half-maximal effect.
row,SMILES,Potency
1,CN(Cc1ccccc1)C(=O)C1CCCN(c2ncnc3c2nc2n3CCCCC2)C1 (stereo not given),inactive
2,CCOC(=O)C(Cc1ccc(N)cc1)N1C(=O)c2ccccc2C1=O (stereo not given),inactive
3,COc1cc(/C=C2\SC(=O)NC2=O)ccc1OCc1ccc(Cl)nc1,inactive
4,Cc1cccc(S(=O)(=O)N2CN(CC3CCCO3)c3nc4ccccc4nc32)c1 (stereo not given),inactive
5,Cc1nc2ccc(C(=O)N(C)CC3CCCN(CCc4ccc(Cl)cc4)C3)cc2[nH]1 (stereo not given),inactive
6,Cc1ccc(C(=O)NNC(=O)c2cc3cc4ccccc4nc3s2)cc1,17.8 µM (active)
7,CCOC(=O)c1cccc(NC(=O)C2CCN(c3ncnc4c3nc3n4CCCCC3)CC2)c1,inactive
8,CC(C)c1ccc(NC(=O)C2CCCN(S(=O)(=O)c3cccnc3)C2)cc1 (stereo not given),inactive
9,Cc1ccc(O)c(CNc2nc3ccccc3[nH]2)c1,inactive
10,COC(=O)c1sc(=S)n(-c2ccccc2)c1N,inactive
11,COc1cccc(CCNC(=O)c2cccc(NC(=O)C3=C(C)OCCS3)c2)c1,inactive
12,NC(=O)c1ccc(Nc2ccc3c(c2)CCC3)c([N+](=O)[O-])c1,inactive
13,COc1cc(C(=O)NC2CCN(Cc3ccccc3)CC2)cc(Cl)c1OC(C)C,inactive
14,COc1ccc(C(C(=O)NC(C)(C)C)N(Cc2ccc(F)cc2)C(=O)CCC(=O)Nc2cc(C)on2)cc1 (stereo not given),inactive
15,CCOc1ccc(NC(=O)C2CCN(C(=O)N3CCOc4ccccc43)CC2)cc1,inactive
16,CCOC(=O)[C@H]1[C@H]2COc3cc(OC)ccc3[C@@H]2N2C(=O)N(c3ccc(Br)cc3)C(=O)[C@@]12C,inactive
17,O=C(O)C1CC=CC2CCN(C3CCCCC3)C(=O)C21 (stereo not given),inactive
18,CCC(CC)COC(=O)C1=C(C)NC(=O)NC1c1ccc([N+](=O)[O-])cc1 (stereo not given),inactive
19,CC(C)CN(Cc1c(O)ccc2c(=O)c(-c3ccccc3)coc12)CC(C)C,inactive
20,O=C(Nc1nc(-c2ccc(-c3ccccc3)cc2)cs1)c1cnccn1,inactive
21,CCOc1ccc(N(CC(=O)NCCc2ccc(F)cc2)S(=O)(=O)c2ccccc2)cc1,inactive
22,N#Cc1ccc(-c2ccc(Cl)cc2)nc1Oc1ccc(F)cc1,20 µM (active)
23,COc1ccc(NC(=O)CSc2nc3ccccc3c(=O)n2C)cc1,inactive
24,CCN1CC=C2C(C#N)=C(N)C(C#N)(C#N)[C@H](c3ccoc3)[C@H]2C1,17.8 µM (active)
25,COc1ccc(NC(=O)NCCN2CCN(c3ccc(C)cc3)CC2)c(Cl)c1,inactive

row,SMILES,Potency
1,CCOc1ccccc1NC(=S)N1CCN(c2cccc(C)c2C)CC1,inactive
2,COC(=O)c1cc(S(=O)(=O)NCC2CCN(Cc3ccc(Cl)cc3)CC2)cn1C,inactive
3,CCOC(=O)c1c(N)sc(C(C)=O)c1C,inactive
4,COCCOC(=O)c1sc(=S)n(CCOC)c1N,28.2 µM (active)
5,c1ccc(Cc2ccc(OCCn3ccnc3)cc2)cc1,inactive
6,COc1cc(C(=O)NCc2ccncc2)cc(Br)c1OCc1ccccc1,inactive
7,COc1ccc(CNC(=O)/C(C#N)=C/c2cccc(OC)c2OC)cc1,inactive
8,Cc1ccc(C(=O)NC23CC4CC(CC(C4)C2)C3)c(Cl)c1,inactive
9,CCc1ccc(S(=O)(=O)N/N=C\c2ccc([N+](=O)[O-])o2)cc1,inactive
10,COCCNc1ncnc2ccc(-c3ccccc3CN(C)C)cc12,inactive
11,Cc1cccc(OC(C)C(=O)N2CCc3ccccc3C2)c1 (stereo not given),inactive
12,CC(C)CNS(=O)(=O)c1ccc(CCC(=O)NCc2ccc(Cl)cc2)cc1,inactive
13,COc1cc(CN2CCCC(C(=O)c3ccc(SC)cc3)C2)cc(Cl)c1O (stereo not given),inactive
14,CC1CCCN(CC(=O)Nc2cc(Cl)ccc2Oc2ccccc2)C1 (stereo not given),inactive
15,CCC(C)(C)NC(=O)C(c1ccc(OC)cc1)N(C(=O)CCC(=O)Nc1cc(C)on1)c1ccc(OC)cc1OC (stereo not given),inactive
16,O=C(c1ccccc1)N1CCC(CC2CC(c3ccc(Cl)cc3)=NO2)(C(=O)NCC2CCCCC2)CC1 (stereo not given),inactive
17,Cc1ccc(SCC(CC(C)C)N2CCN(CCc3ccccc3)CCC2=O)cc1 (stereo not given),inactive
18,COc1ccc(CCNC(=O)c2cnc(Cl)c(Cl)c2)cc1,inactive
19,CNC(=O)[C@]1(C(F)(F)F)C[C@H](CCc2ccccc2)CCCO1,inactive
20,Cc1ccc(CNC(=O)C2CCCN2S(=O)(=O)c2ccc3c(c2)C(C)(C)C(=O)N3C)cc1 (stereo not given),inactive
21,CCOC(=O)c1ccccc1NS(=O)(=O)c1c(C)nc2sccn2c1=O,inactive
22,COC(=O)c1ccc(CN2C(=O)NC(c3ccccc3)(c3ccccc3)C2=O)o1,inactive
23,Cc1ccc(C(=O)NNC(=O)c2cccs2)cc1,inactive
24,CCc1cccc(C)c1N1C(=O)CN(Cc2ccccc2)C1=S,inactive
25,CCOc1cc(/C=C/c2nc3ccccc3c(=O)[nH]2)cc(Br)c1OC,inactive
